The results in this text go back to ChEMBL document CHEMBL1157539, “Thousands of chemical starting points for antimalarial lead identification” (Nature, 2010).

In the assay the test system is Plasmodium falciparum. The assay is described as follows: GSK_TCMDC: Inhibition of Plasmodium falciparum Dd2 in whole red blood cells, using parasite LDH activity as an index of growth. Test compounds present at 2uM. It is filed as functional.
`Cc1c(CCNC(=O)CCCN2CC(C)CC(C)C2)c2ccccc2n1C.Cl` (stereo not drawn): the Inhibition (in general, the drop in the measured response relative to a control, in per cent) turned out to be 100%.
With `CC(Cc1ccc(Cl)cc1)Nc1nc(NC2CCCC2)nc(N2CCC(C#N)(c3ccccc3)CC2)n1` (stereo not drawn), the Inhibition worked out at 95%.
Consider `OC(CNc1ccnc(Nc2ccccc2)n1)c1cccc(C(F)(F)F)c1` (stereo not drawn), for which the Inhibition came to 61%.
As for `Cc1ccccc1C1CCN(C2CCC(NC(=O)c3cc4cc(Cl)ccc4o3)CC2)CC1` (stereo not drawn), the figure is 30%; as for `Cc1nc2ccc3ccc(CNc4ccc5c(c4)CN([C@H](CCC(=O)O)C(=O)O)C5=O)cc3c2c(=O)[nH]1`, 90%.
To `Cc1ccc(Nc2ccnc(Nc3ccc(C)c(F)c3)n2)cc1O.Cl` belongs 27%; to `COc1ccc(NS(=O)(=O)c2cccc(C(=O)Nc3ccc(C(F)(F)F)cc3)c2)cc1N1CCN(CC(C)C)CC1.O=C(O)C(F)(F)F`, 4%; to `CCC(CC)(Cc1ccccc1)NC(=O)[C@H](CC1CCCCC1)Nc1ccc(C#N)c2ccccc12.O=C(O)C(F)(F)F`, 76%.
`CC1CC1C(=O)NC1CCN(CC2(c3ccccc3)CCCCC2)CC1` (stereo not drawn) came in with an Inhibition of 95%.
As for `Cc1ccc(Nc2nc3cc(N(C)c4ccnc(Nc5cccc(CCS(C)(=O)=O)c5)n4)ccc3n2C)cc1.O=C(O)C(F)(F)F`, the figure is 73%; as for `CC(C)CCn1c(Sc2ccc([N+](=O)[O-])cc2C(F)(F)F)nnc1-c1ccccc1Cl`, 43%.
Molecule `O=C(Nc1cccc(-c2ccc(-c3nc4cc(C(F)(F)F)ccc4[nH]3)cc2)c1)Nc1ccc(F)c(F)c1F` came in with an Inhibition of 99%.
On to `c1ccc(OCCOc2ccc(Nc3ccnc4cc5ccccc5cc34)cc2)cc1`, for which the Inhibition was determined as 96%.
